# Reference: PubChem BioAssay AID624297 (National Center for Advancing Translational Sciences (NCATS), 2012)
# Screen size: about 340,000 compounds; about 6,200 (1.8%) were called active. Inconclusive results (about 10%) are left out. The sample holds actives, similar compounds and a random draw of the others, so the mix is not that of the screen. Unmarked numbers belong to inactive results. Calls follow the shape of the dose curve; as a rule, active = well fitted activation curve with a large enough effect; inconclusive = small, poorly fitted or top-dose-only effect; inactive = no such curve, though single readings can be large or run the other way.
# Assay: A quantitative high throughput screen for small molecules that induce DNA re-replication in SW480 colon adenocarcinoma cells. Also: nearly all actives have a fitted effect of over 55% in size. As to re-replication activation: % of control where 0% means no effect.
# Conditions: Hoechst DNA content imaging, 48 h; series mostly up to 46.1 µM; re-replication activation: at the top concentration
# Method in brief: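 Cells (250 per well) received 23 nL compound or DMSO by pin tool and were kept 48 hr at 37 C, 5% CO2. Nuclei were then stained with Hoechst for 40 min and scanned for DNA content.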
# Potency is read from the fitted curve at half-maximal effect.
SMILES,re-replication activation,Potency
N#Cc1c(C(F)(F)F)cc(-c2cccs2)nc1N1CCCCC1,0.724%,–
CC(=O)c1c(OCC(=O)N(C)C2CCCCC2)ccc2c(C)cc(=O)oc12,-0.36%,–
Cc1cc(C(=O)OCC(=O)NCc2ccco2)c(C)n1-c1ccccc1,–,7.31 µM (active)
C[C@H](NC(=O)OC(C)(C)C)c1nnc(SCC(=O)Nc2ccc(Br)cc2)o1,-0.601%,–
CCN(CC)S(=O)(=O)c1ccc(N2CCOCC2)c(NC(=O)c2ccc(=O)n(C)n2)c1,-15.4%,–
CCOc1cc(-c2cc(-c3ccc(NC(C)=O)cc3)nc(N)c2C#N)ccc1O,15.1%,–
O=C(N/N=C/c1cc2c(cc1Br)OCO2)C1COc2ccccc2O1 (centres undefined),-2.55%,–
CC(=O)CSc1nc(CCc2ccccc2)c(C#N)c(=O)[nH]1,4.33% [at 1.84 µM],–
O=C(C(=O)N1CCc2ccccc2C1)c1c[nH]c2ccccc12,–,4.11 µM (active)
O=C(CSc1ncnc2sccc12)NC1CCS(=O)(=O)C1 (centres undefined),0.0411%,–
CCOC(=O)c1c(C)[nH]c2c1-c1ccccc1C(=O)C2=O,–,5.17 µM (active)
O=C(NC1CCCC1)C(=O)c1c[nH]c2ccccc12,-12.4%,–
Cc1c(C(=O)Nc2ccccn2)oc2ccc(Br)cc12,-1.8%,–
C#CCOCCOCCOCCNc1nc(N2CCN(C(=O)Cn3cc(CCO)nn3)CC2)nc(N2CCN(C(=O)Cn3cc(CCCN=C(N)N)nn3)CC2)n1,-27.1%,–
COc1ccccc1C(=O)NCC(=O)OCC(=O)NNC(=O)c1ccc(Br)cc1,0.282%,–
COc1ccc(C(=O)Nc2ccc(C3(C#N)CCCC3)cc2)cc1OC,10.6%,–
CC[C@]1(c2ccccc2OC)C(=O)N(C(=O)OC)N1C(=O)OC,–,23.1 µM (active)
OCCNc1nc(Nc2ccc(Cl)c(Cl)c2)nc2ccccc12,0.218%,–
COc1cc(OC)cc(C(=O)N[C@H](C(=O)Nc2nc3ccccc3[nH]2)C(C)C)c1,–,0.164 µM (active)
O=C(NN=Cc1ccc(N2CCOCC2)cc1)c1cc2ccccc2cc1O,-21.4%,–
CNC(=O)COC(=O)c1cc(-c2ccc(OC)cc2)nc2ccccc12,-4.03%,–
CCc1ccc(OCC(=O)NCC(c2ccc(Cl)cc2)N2CCCCC2)cc1 (centres undefined),–,9.2 µM (active)
CC(C)CN1CC(C)C(=O)N(c2ccccc2)C1=S (centres undefined),0.56%,–
COc1ccc(O)c(C=Nc2cc(C)on2)c1,24.5%,–
COc1ccc(NS(=O)(=O)c2ccc(N3CCOCC3)c(NC(=O)/C=C/C(=O)O)c2)cc1,1.18%,–

SMILES,re-replication activation,Potency
CCCCCCOc1ccc(OC(=O)c2cccnc2)cc1,–,8.2 µM (active)
NN=C(NN=Cc1ccccc1)c1ccccc1,-1.92%,–
Cc1ccnc(SCC(=O)Nc2cccc(S(=O)(=O)N3CCOCC3)c2)n1,-9.84%,–
Cc1ccccc1NC(=O)c1ccccc1NS(=O)(=O)c1cccc2cccnc12,-6.45%,–
O=[N+]([O-])c1ccccc1/C=C/CN1CCC(O)CC1,4.87%,–
CCOC(=O)c1ccccc1OC(=O)Oc1ccccc1C(=O)OCC,-5.07%,–
CN(CCc1ccccc1)C(=O)c1cccc(NC(=O)Cc2cccc(NC(=O)C3CCCN(C(=O)C4CCC4)C3)c2)c1 (centres undefined),-30.2%,–
CN(c1ccccc1)S(=O)(=O)c1ccc(C(=O)N2CCN(c3ccccc3Cl)CC2)cc1,1.06%,–
COC(=O)C1=C(C)N(c2ccc(Br)cc2)C(=O)/C1=C\c1ccco1,-1.99%,–
Cc1ccc(-c2cc(=O)c3ccc(F)cc3[nH]2)cc1,11.6%,–
CC(C)(C)OC(=O)C[C@@H]1C/C=C\C[C@@H](CC(=O)N[C@@H](CO)Cc2ccccc2)C(=O)N2CCC[C@H]2COC1=O,-11.3%,–
Cc1cnc(NC(=O)CSc2nnc(-c3ccc(Cl)cc3Cl)n2N)s1,-3.24%,–
C=CCn1c(SCC(=O)c2c(N)n(C)c(=O)n(C)c2=O)nc2sc(CC)cc2c1=O,-1.6%,–
C=CCn1c(SCC(=O)NCC2CCCO2)nc2sc(C)c(C)c2c1=O (centres undefined),0.372%,–
NC(=O)c1ccccc1N(Cc1ccccc1)S(=O)(=O)c1ccccc1,0.226%,–
CCC(=O)c1ccc(OCC(=O)Nc2ccc3nc(C)sc3c2)cc1,-12.9%,–
Cn1cncc1COC(=O)c1ccc(Cl)cc1,-12.1%,–
Cc1cccc(OCC(=O)OCC(=O)Nc2ccc(Cl)cn2)c1,1.42%,–
Cc1ccc(/C=N/NC(=O)c2sccc2OCc2ccc(F)cc2)cc1,–,16.4 µM (active)
Cc1cc(C)c(C#N)c(N2CCC(C(N)=O)CC2)n1,-2.1%,–
C=CC[C@H](CC(=O)NCCO)C(=O)N[C@@H](COC(=O)[C@@H](CC=C)Cc1ccc(F)cc1)Cc1c[nH]c2ccccc12,-8.11%,–
CCN(CC)c1ccc(NC(=O)c2ccc(Cl)nc2)cc1,–,16.4 µM (active)
Cc1noc(C)c1C(=O)OC(C)C(=O)Nc1ccc2c(c1)OCO2 (centres undefined),-9.61%,–
O=C(O)CC1=C(Nc2ccccc2)C(=O)N(c2ccccc2)C1c1ccc(Cl)cc1 (centres undefined),3.57%,–
O=C(N/N=C\c1cc2c(cc1Cl)OCO2)c1ccc(Br)s1,–,7.31 µM (active)

SMILES,re-replication activation,Potency
CCOc1cc2c(cc1OCC)C(C(=O)O)C(c1ccc(OC)c(O)c1)N(C)C2=O (centres undefined),-13.5% [at 9.22 µM],–
CC[C@]12c3[nH]c4ccc(OC)cc4c3CCN1C(=O)C(CC(=O)NCCN1CCOCC1)C[C@@H]2C(=O)N1CCN(C(=O)C2CC2)CC1 (some centres undefined),11.8%,–
O=C(C(=O)N1CCc2ccccc2C1)N1CCc2ccccc2C1,-3.4%,–
CCOc1cccc(-n2nnnc2-c2ccc(OC)cc2)c1,–,13 µM (active)
CCCCNC1(C#N)CCN(Cc2ccccc2)CC1,-1.42%,–
CC(=O)c1ccc(NC(=O)C(C)OC(=O)c2ccc(NS(=O)(=O)c3ccc4[nH]c(=O)[nH]c4c3)cc2)cc1 (centres undefined),-46%,–
O=C(CNC(=O)c1ccccc1F)OCC(=O)c1c[nH]c2ccccc12,-0.0394%,–
CC(=O)c1cccc(-c2ccc(CN3C(CC(C)C)C(=O)N(Cc4cn(CC5CCCCC5)nn4)CCS3(=O)=O)cc2)c1 (centres undefined),-0.514%,–
O=C(CN1C(=O)NC2(CCOc3ccccc32)C1=O)Nc1cccc([N+](=O)[O-])c1 (centres undefined),-3.66%,–
COc1ccc(C(=O)CSc2nc(C)cc(C)n2)cc1[N+](=O)[O-],-11.1%,–
Nc1ncnc2c1cnn2C1CC(O)C(CO)O1 (centres undefined),0.418%,–
CC1(C)CC(=O)C=C(Nc2ccccc2)C1,-23.6%,–
COc1ccc(-c2c(C)cc3oc(=O)cc(-c4ccccc4)c3c2C)cc1OC,14.2%,–
CCS(=O)(=O)Nc1ccc(C2=NN(S(=O)(=O)c3ccc(F)cc3)C(c3ccco3)C2)cc1 (centres undefined),-5.85%,–
COC(=O)c1ccccc1NC(=O)Cc1ccccc1OC,4.59%,–
Cc1cc(C)nc(Nc2cc([N+](=O)[O-])ccc2C)n1,-0.192%,–
Cc1ccc(C(=O)NCC(=O)NC2CC2)cc1,6.41%,–
CCNC(=S)N1CCN(S(=O)(=O)c2ccc(Cl)s2)CC1,6.77%,–
CCOC(=O)c1ccccc1NC(=O)CSc1nc2c(sc(=S)n2CC)c(=O)[nH]1,-5.64%,–
COc1ccc(C(=O)Nc2cccc(/C=C(/CCC(=O)O)c3nc4ccccc4s3)c2)cc1,-7.51%,–
Cc1cn(C2CC(O)C(CO)O2)c(=O)n(CCCc2ccccc2)c1=O (centres undefined),-5.17%,–
C=CCN(CC=C)S(=O)(=O)c1ccc(C(=O)Nc2sc3c(c2C(N)=O)CCCCC3)cc1,–,9.2 µM (active)
COc1cccc(CNC(C)C(=O)Nc2ccc(S(=O)(=O)N3CCCC3)cc2)c1 (centres undefined),-23.3%,–
COc1ccccc1CCNC(=O)C(=O)NCCC1CCCCN1S(=O)(=O)c1cccs1 (centres undefined),-550%,–
Cc1cc(C)nc(Nc2n[nH]c(-c3ccccc3N)n2)n1,–,29.1 µM (active)

SMILES,re-replication activation,Potency
CCOc1ccccc1NC(=O)CCc1ccc(C)o1,-4.07%,–
CC(C)N(C(=O)[C@H]1C[C@H](CC(=O)NCCC2=CCCCC2)C(=O)N2CCc3c([nH]c4cc(CCC(=O)N(C)C)ccc34)[C@]12C)C(C)C,1.7%,–
CC(=O)c1cc(CN2CCC(C(=O)Nc3cccc(-c4cscn4)c3)CC2)cs1,-7.67%,–
COc1cc2c(-c3ccc4c(c3)OCO4)c(-c3ccsc3)oc(=O)c2cc1OC,-0.829% [at 9.22 µM],–
COc1ccc(-c2nc3cnccn3c2NC2CCCCC2)cc1-c1cccc(Cl)c1,–,5.17 µM (active)
CCCCCOc1ccc(CSC2=NCCN2)cc1[N+](=O)[O-],–,5.8 µM (active)
COc1cc(OC)c2c(-c3cccc(-c4cccc(N)c4)c3)cc(=O)oc2c1,–,3.66 µM (active)
CC[C@]12c3[nH]c4cc(CCC(=O)N(C)C)ccc4c3CCN1C(=O)[C@@H](CC(=O)NCC13CC4CC(CC(C4)C1)C3)C[C@@H]2C(=O)N1CCN(C(=O)C2CC2)CC1,-2.17% [at 9.22 µM],–
O=C(COC(=O)/C=C/c1ccc(Br)o1)Nc1cccc(S(=O)(=O)N2CCOCC2)c1,-3.84%,–
O=C1c2ccccc2C(=O)N1CCC#Cc1ccc2cc(C3(O)CCCCC3)oc(=O)c2c1,-6.42%,–
O=C(Nc1cccc(-c2cscn2)c1)C1CCN(Cc2ccsc2)CC1,-1.44%,–
NC(=O)C1(N2CCCC2)CCN(Cc2ccccc2)CC1,-4.45%,–
O=C1CC[C@@H]2CC3(C[C@@H]4CCN1[C@H]24)Nc1cc([N+](=O)[O-])ccc1NC3=NC1CCCCC1 (some centres undefined),-13.5%,–
COc1ccc(/C=C(\NC(=O)c2ccc(OC)c(OC)c2)C(=O)NCCc2c[nH]c3ccccc23)cc1,-1.59%,–
CCCn1nc(NS(=O)(=O)c2ccc(F)cc2)c2cc3ccccc3nc21,-3.49%,–
CN1c2ccc(C=O)c3c(C=O)ccc(c23)N(C)C1(C)C,–,3.26 µM (active)
O=C(COC(=O)c1ccc(F)cc1)Nc1ccc2c(c1)OCO2,-15.1%,–
COC(=O)Cc1nc2c(N)nc(N)nc2[nH]c1=O,-4.14%,–
O=C(CN1CCN(c2ccccc2O)CC1)NC(=O)NCc1ccccc1,14.8%,–
C#CCOCCOCCOCCNc1nc(N2CCOCC2)nc(N2CCN(C(=O)[C@H](Cc3ccc(O)cc3)n3cc(CCO)nn3)CC2)n1,-5.18%,–
COc1cc(OC)cc(C(=O)NC(C(=O)N2CCC2)C(C)C)c1 (centres undefined),-7.72%,–
CCC1=Nc2cc(C(=O)NCCCN3CCOCC3)ccc2Sc2ccc(Br)cc21,14.9%,–
COC1C(CO)OC(n2cnc3c(=S)nc(N)[nH]c32)C1O (centres undefined),-3.09%,–
COc1ccc(-c2cc(-c3ccc(N)cc3)nc(N)c2C#N)cc1OC,–,23.1 µM (active)
